# From PubChem BioAssay (Tox21)
# Results filed as inconclusive are left out. A call without a number means that no potency is given here. Activity calls are given as the source filed them. Calls follow the shape of the dose curve; as a rule, active = well fitted activation curve with a large enough effect in the signal ratio in the repeat runs (not every such curve was filed as active); inconclusive = weak or mixed curves; inactive = flat fitted curve, though single readings scatter; the % refers to the signal ratio.
# Assay: p53 small molecule agonists, cell-based qHTS assay (AID 1963582)
# Details: HCT-116 p53RE-bla reporter, beta-lactamase FRET ratio, 16 h; series mostly up to 66 µM; activation: at the top concentration
# Excerpt: National Center for Advancing Translational Sciences [NCATS]
# Division of Preclinical Innovation [DPI]
# U.S. Environmental Protection Agency [EPA]
# National Institutes of Environmental Health Sciences [NIEHS]
# National Toxicology Program [NTP]
# U.S. Food and Drug Administration [FDA]
# p53, a tumor suppressor protein, is activated following cellular insult, including DNA damage and other cellular stresses. The activation of p53 regulates cell fate by inducing DNA repair, cell cycle arrest, apoptosis, or cellular senescence. The activation of p53, therefore, is a good indicator of DNA damage and other cellular stresses. […] The activation of the reporter gene under culture conditions can be detected by fluorescence intensity. This cell line was used to screen the Tox21 10K compound library in a 1536-well plate format and to identify agonists that activate the p53 signaling pathway.
# Tox21 Assay Protocol Summary:
# The p53RE-bla cells were dispensed at 4,000 cells/5 ul/well in 1536-well black wall/clear bottom plates using a Multidrop dispenser. After the assay plates were incubated at a 37 C/5% CO2 incubator for 5 hours, 23 nL of compounds dissolved in DMSO, positive controls or DMSO only was transferred to the assay plate by a pin tool. The plates were incubated at 37 C for 16 hours. After 1 uL of LiveBLAzerTM B/G FRET substrate was added using a Flying Reagent Dispenser, the plates were incubated at room temperature for 2 hours, and fluorescence intensity was measured by an Envision plate reader.
SMILES,Potency,activation
CC(C)(C)OOC(=O)c1ccccc1,inactive,–
C=CC(C)=O,–,-0.167% (inactive)
C=CCc1cc(OC)c2c(c1)OCO2,–,0.0392% (inactive)
C(=NC1CCCCC1)=NC1CCCCC1,inactive,–
COC(=O)c1ccc(CBr)cc1,–,-2.64% (inactive)
Fc1cc(Br)ccc1CBr,–,0.212% [at 30.3 µM] (inactive)
CCOC(=O)CC(SP(=S)(OC)OC)C(=O)OCC (stereo not given),–,-5.21% [at 30.3 µM] (inactive)
c1ccc(CN2CCNCC2)cc1,–,-0.949% [at 172 µM] (inactive)
O=C(Cl)OCc1ccccc1,–,-2.7% (inactive)
CCCCOCC1CO1 (stereo not given),inactive,–
CCOC(=O)C1OC1(C)c1ccccc1 (stereo not given),inactive,–
c1ccc2c(c1)CCCC2,inactive,–
O=c1[nH]c2ccccc2c(=O)o1,inactive,–
Cc1ccc(N)cc1,inactive,–
NC(=O)O,–,1.09% (inactive)
CC(O)CCO (stereo not given),inactive,–
N#CS,inactive,–
C=CC#N,inactive,–
CCSC(=O)N1CCCCCC1,inactive,–
Nc1ccc([N+](=O)[O-])cc1N,inactive,–

SMILES,Potency,activation
O=NN1CCCCCCC1,inactive,–
COP(=O)(NC(C)=O)SC (stereo not given),inactive,–
COC(C)(C)C,–,-0.0393% (inactive)
CCC1(CC)C(=O)C=CNC1=O,–,0.7% [at 30.3 µM] (inactive)
C=CC1CC=CCC1 (stereo not given),–,-3.67% (inactive)
CCOP(=O)(OCC)SCCSCC,–,0.389% (inactive)
CON(C)C(=O)Nc1ccc(Cl)cc1,–,-0.626% (inactive)
CC(C#N)CCC#N (stereo not given),inactive,–
NCc1cccnc1,inactive,–
CCCCN(CCCC)N=O,–,1.71% (inactive)
Cc1ccc([N+](=O)[O-])cc1,inactive,–
CN=C=S,inactive,–
Sc1ccccc1Cl,–,0.972% [at 30.3 µM] (inactive)
CC(Br)C(=O)O (stereo not given),inactive,–
Nc1ccc(Cl)cc1N,–,-1.29% (inactive)
CC(=O)CC(c1ccc(Cl)cc1)c1c(O)c2ccccc2oc1=O (stereo not given),–,-6.29% (inactive)
CCC(=O)C(CC(C)N(C)C)(c1ccccc1)c1ccccc1 (stereo not given),inactive,–
CC(C)(C1CCC(O)CC1)C1CCC(O)CC1 (stereo not given),–,-0.977% (inactive)
NC1(c2ccccc2)CCCCC1,–,2.27% (inactive)
Nc1ccccc1,inactive,–
